Article PMC5540273 (PLoS ONE, 2017)

How the values were obtained:
Settings in all cases: concentration: 1 μM, replicates: in singlicate; n = 1
KIT = system: KIT
LATS1 = system: LATS1
LATS2 = system: LATS2
LCK = system: LCK
LIMK1 = system: LIMK1
LIMK2 = system: LIMK2
LKB1 = system: T1, LKB1
T1 construct: gene STK11

LOK = system: T2, LOK
T2 construct: gene STK10

LRRK2 = system: LRRK2
LTK = system: LTK
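Further: KINOMEscan kinase panel screen.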

Structure (SMILES)	%Inh (KIT) [%]	%Inh (LATS1) [%]	%Inh (LATS2) [%]	%Inh (LCK) [%]	%Inh (LIMK1) [%]	%Inh (LIMK2) [%]	%Inh (LKB1) [%]	%Inh (LOK) [%]	%Inh (LRRK2) [%]	%Inh (LTK) [%]
CS(=O)(=O)c1ccc(-c2c(-c3ncn[nH]3)sc(N3CCOCC3)c2C#N)cc1	28	24	9	8	0	3	0	31	0	28
COc1cc2ncnc(Nc3ccc4nc(-c5ccccc5)[nH]c4c3)c2cc1OC.Cl [GW282450]	72	0	0	33	0	0	0	5	0	11
Cc1cccc(-c2cc(Nc3ccncc3)c3ccccc3n2)n1 [GSK223675]	19	0	22	9	0	0	7	0	0	0
Cc1nnc(-c2ccc3occ(-c4ccc(S(C)=O)cc4)c3c2)[nH]1 (stereo not drawn)	20	19	0	46	0	0	23	98.7	0	0
Cn1ccc2ncnc(Oc3ccc(NC(=O)Nc4ccccc4)cc3)c21	100	16	13	20	1	1	0	94.8	24	0
CC(C)(C)c1ccc(C(=O)Nc2cn3cc(-c4cccnc4)ccc3n2)cc1	91.5	23	10	8	16	20	24	79	0	19
CCn1c(-c2ccccn2)nc2cnccc21 [SB-736398]	0	0	0	12	13	0	0	0	31	1
CN1C(=O)C(Nc2ccc(Cl)c(C(=O)O)c2)=C(c2ccc(Cl)cc2)C1=O [SB-404290]	1	15	15	23	7	0	18	4	0	9
O=C(O)COc1ncnc2cc(-c3ccc4[nH]ncc4c3)sc12	21	0	48	0	0	0	0	2	0	97.3
COc1ccc2nc(-c3cccc(C)n3)nc(Nc3ccncc3)c2c1 [GSK204919]	26	0	0	4	20	3	0	0	0	0
Fc1cccc(COc2nnc(-c3ccc4c(c3)CCO4)o2)c1	3	0	0	0	0	0	16	0	4	0
CC(C)(C)c1ccc(C(=O)Nc2cn3cc(Cl)ccc3n2)cc1	74	10	0	26	0	0	4	8	0	0
NC(=O)c1nnc2ccccc2c1N	10	0	0	0	0	5	0	10	75	0
O=C(Nc1ccc2c(c1)OCO2)NC1CCN(c2ccnc(Nc3ccc(F)cc3)n2)C1 (stereo not drawn) [GSK1379724]	54	0	0	12	41	0	0	0	28	0
CN(C)CCN(C)C(=O)c1cc(-c2ccncc2)c(-c2ccc(Cl)c(O)c2)o1.Cl.Cl [SB-710397]	0	3	0	34	0	0	0	72	0	11
COc1ccccc1CNC(=O)c1cc(C(=O)c2ccccc2C)c[nH]1 [GSK364507]	41	0	0	12	8	5	0	0	0	0
COc1ccc(CNC(=O)NC2CCN(c3ccnc(Nc4cc(OC)c(OC)c(OC)c4)n3)C2)cc1 (stereo not drawn) [GSK1379748]	57	0	11	7	0	0	12	0	0	64
Cc1csc(-c2nc(Nc3ccncc3)c3ccccc3n2)n1 [GW869640]	12	19	20	2	15	2	43	40	31	18
